PubChem BioAssay (NCATS)
Inconclusive results are not listed. Entries that show only a call come without a potency. The source made the active and inactive calls. Calls come from the whole dose curve; as a rule, active = well fitted inhibition curve with a large enough effect; inconclusive = small, poorly fitted or top-dose-only effect; inactive = no such curve, though single readings can be large or run the other way. Where a SMILES comes first, the peptide text is derived from it. Bridges are numbered along the chain shown (N, C = ends). [ ]: non-standard residue; d: D form. The star is where a group is joined. X1 = CCC(C)C(N)C1=NC(C(=O)*)CS1; dOrn = NCCC[C@@H](N)C(=O)O

The compounds below were run on Zika virus NS2B-NS3 protease (linked construct) (assay: Primary screen NINDS Rhodamine qHTS for Zika virus inhibitors (AID 1347160; note: nearly all actives have a fitted effect of over 55% in size)). Details: purified NS2B-NS3 protease, Rhodamine110 substrate fluorescence; series mostly up to 57.1 µM.
Procedure, shortened: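 Single-chain NS2B-NS3 protease, 25 nM, pH 8.0; compounds preincubated 15 min. Activity: Rhodamine110 release from 1.5 microM substrate over 15 min, room temperature, data fitted to 4-parameter Hill.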

Structure (SMILES) | Potency | activity change, negative = inhibition
CC1[C@@H](O)[C@@H](O)C2[C@]3(C)C(C[C@H]4OC(=O)[C@H](O)[C@]1(O)[C@@]24C)C(C)(O)C[C@H](O)[C@H]3O (stereo not given in full) | inactive | –
CC[C@H]1OC(=O)[C@H](C)[C@@H](OC2C[C@@](C)(OC)[C@@H](O)[C@H](C)O2)[C@H](C)[C@@H](OC2O[C@H](C)C[C@H](NC)[C@H]2O)[C@](C)(O)C[C@@H](C)CN(C)[C@H](C)[C@@H](O)[C@]1(C)O (stereo not given in full) | inactive | –
COc1cc(/C=C/C(=O)O[C@H]2[C@H](O)[C@@H](CO)O[C@@]2(CO)O[C@H]2O[C@H](COC(=O)c3ccc(O)cc3)[C@@H](O)[C@H](O)[C@H]2O)cc(OC)c1OC | inactive | –
O=C(/C=C/c1ccc(O)cc1)O[C@H]1[C@@H]2C=CO[C@@H](O[C@@H]3O[C@H](CO)[C@@H](O)[C@H](O)[C@H]3O)[C@@H]2[C@@]2(CO)O[C@@H]12 | inactive | –
CCC(NC(=O)CC(NC(=O)C(CO)NC(=O)C(CC)NC(=O)c1ccc[nH]1)c1ccccc1)C(=O)O (stereo not given) | inactive | –
CCC(CCO[C@@H]1O[C@H](CO[C@H]2OC[C@](O)(CO)[C@H]2O)[C@@H](O)[C@H](O)[C@H]1O)C(C)(C)O (stereo not given in full) | inactive | –
Clc1ccc(CN[C@H]2CCN(c3ncc(Br)cn3)C2)c(Cl)c1 | inactive | –
C=C1CC[C@H]2[C@@](C)(CCC[C@@]2(C)C(=O)O)[C@@H]1CCC(C)CCO (stereo not given in full) | inactive | –
C=C1CCC[C@]2(C)C[C@]3(O)OC(=O)C(C)=C3C[C@@H]12 | inactive | –
CN1C(=O)c2ccccc2-n2c(nc3ccccc3c2=O)[C@@]12O[C@H]2c1ccccc1 | inactive | –
CN1CCC(c2c[nH]c3ccc(NC(=O)c4ccc(F)cc4)cc23)CC1 | inactive | –
CC1(C)OC(=O)C(OCC2CC2)=C1c1ccc(S(C)(=O)=O)cc1 | inactive | –
COC(=O)C1=C[C@@H](O)[C@@H](O)[C@H](O[C@@H]2O[C@H](COC(=O)/C=C/c3ccccc3)[C@@H](O)[C@H](O)[C@H]2O)C1 | inactive | –
C=C(C)[C@@H]1CC[C@](C)(O)[C@@H](OC(=O)c2ccccc2)C1 | inactive | –
C[C@@H]1O[C@@H](O[C@H]2[C@H](OC(C#N)c3ccc(O)cc3)O[C@H](CO)[C@@H](O)[C@@H]2O)[C@H](O)[C@H](O)[C@H]1O (stereo not given in full) | inactive | –
CC(=O)OC[C@@]12[C@@H](OC(C)=O)C[C@@H](C)[C@](C)([C@@H]3C[C@H]4C=CO[C@H]4O3)[C@H]1CCC[C@]21CO1 | inactive | –
O=C1Nc2ccc(O)cc2O[C@H]1O[C@@H]1O[C@H](CO)[C@@H](O)[C@H](O)[C@H]1O | inactive | –
CC(=O)OC[C@]12[C@H](OC(C)=O)C(=O)[C@@H]3[C@@H](OC(C)=O)[C@@]14O[C@@]3(C)COC(=O)c1cccnc1[C@@H](C)[C@H](C)C(=O)O[C@@H]([C@H](OC(C)=O)[C@@H]2OC(C)=O)[C@]4(C)O | inactive | –
CC(=O)O[C@@H]1C[C@@]23C[C@@]24CC[C@H](OC2OC[C@@H](O)[C@H](O)[C@H]2O)C(C)(C)[C@@H]4CC[C@H]3[C@]2(C)CC3OC4(C[C@@H](C)C3[C@@]12C)OCC1(C)OC14 (stereo not given in full) | inactive | –
CCC[C@@H]1C[C@@H](C(=O)N[C@H](C(C)Cl)[C@H]2O[C@H](SC)[C@H](O)[C@@H](O)[C@H]2O)N(C)C1 (stereo not given in full) | inactive | –

Structure (SMILES) | Potency | activity change, negative = inhibition
C=CC(C)(C)C12CC3C(=O)NC(Cc4cnc[nH]4)C(=O)N3C1Nc1ccccc12 (stereo not given) | inactive | –
COC1=CC(=O)O[C@@H](CCc2ccccc2)[C@@H]1O | inactive | –
CCN(c1cc(C#CCN2CCOCC2)cc(C(=O)NCc2c(C)cc(C)[nH]c2=O)c1C)C1CCC(N(C)CCOC)CC1 (stereo not given) | inactive | –
CN(C)C/C=C/C(=O)Nc1ccc(C(=O)Nc2cccc(Nc3ncc(Cl)c(-c4c[nH]c5ccccc45)n3)c2)cc1 | inactive | –
C[C@@H](O)[C@H](N)C(=O)N1CCC[C@H]1C(=O)N1CCC[C@H]1C(=O)N[C@H](C(N)=O)[C@@H](C)O (H-TPPT-NH2) | – | 20.4% [at 10.7 µM] (inactive)
CC(C)=CCCC1(C)Oc2cc3c(c4c2C2C(O4)C(C)(O)CCC21)CN(C(CCC(=O)O)C(=O)O)C3=O (stereo not given) | inactive | –
CCOC(=O)N1CCC(NCCNC(=O)c2ccccc2C)CC1 | inactive | –
NC(=O)c1cccc(-c2cc(O)cc(OC(=O)NC3CCCCC3)c2)c1 | inactive | –
CC1(C)CCC[C@@]2(C)[C@H]1[C@H](O)C=C1COC(=O)[C@@]12O | inactive | –
CC1(C)CC[C@]2(C(=O)O)CC[C@]3(C)C(=CCC4[C@@]5(C)C[C@@H](O)[C@H](O)C(C)(C)C5CC[C@]43C)[C@@H]2[C@@H]1O (stereo not given in full) | inactive | –
C=CC(C)(CC/C=C(\C)CC/C=C(\C)CC(O)/C=C(\C)C(=O)O)O[C@@H]1O[C@H](CO)[C@@H](O)[C@H](O)[C@H]1O[C@@H]1O[C@H](CO)[C@@H](O)[C@H](O)[C@H]1O (stereo not given in full) | inactive | –
C[C@@H]1C/C=C/C=C\C=C\C=C\[C@H](O[C@@H]2O[C@H](C)[C@@H](O)[C@H](N)[C@@H]2O)C[C@@H]2O[C@](O)(C[C@@H](O)C[C@H]3O[C@@H]3/C=C/C(=O)O1)C[C@H](O)[C@H]2C(=O)O | inactive | –
CCCCNC(=O)[C@@H]1Cc2ccccc2N1C(=O)[C@@H](N)CC | inactive | –
C=C1C(OC(C)=O)C(=O)C2C(C)(C)C(OC(C)=O)CCC2(C)C1CC(OC(C)=O)/C(C)=C/COC(C)=O (stereo not given) | inactive | –
COCCN(C)Cc1ccc2nc3sc(C(=O)N(C)C4CCCCC4)cn3c2c1 | inactive | –
C[C@@H]1CC[C@]2(C(=O)O[C@@H]3O[C@H](CO)[C@@H](O)[C@H](O)[C@H]3O)CC[C@]3(C)C(=CCC4[C@@]5(C)C[C@@H](O)[C@H](O)C(C)(C)C5CC[C@]43C)C2[C@]1(C)O (stereo not given in full) | inactive | –
COC(=O)[C@@H]1C2CC3c4[nH]c5ccccc5c4CCN3CC2CC[C@@H]1O (stereo not given in full) | inactive | –
CCOC(=O)c1c(C)nn(-c2cccc([N+](=O)[O-])c2)c1C | inactive | –
CCC(C)C(N)C1=NC(C(=O)N[C@@H](CC(C)C)C(=O)N[C@H](CCC(=O)O)C(=O)N[C@H](C(=O)N[C@H]2CCCCNC(=O)[C@H](CC(N)=O)NC(=O)[C@@H](CC(=O)O)NC(=O)[C@H](Cc3cnc[nH]3)NC(=O)[C@@H](Cc3ccccc3)NC(=O)[C@H]([C@@H](C)CC)NC(=O)[C@@H](CCCN)NC2=O)[C@@H](C)CC)CS1 (stereo not given in full) (X1-L[dE]IK[dOrn]I[dF]H[dD]N; lactam 4-C) | inactive | –
CC1=C2[C@@H]([C@H](C)CC[C@H]2/C=C(\C)C(=O)O)[C@H](O)C1 | inactive | –
